The campaign covered roughly 5,500 compounds. About 2,000 (36%) were called active. Another 18% or so got no clear call; they are omitted. Cut-off read from the data, not from the text of the source: active = normalized growth mostly below about 0.91 (no sharp cut-off); inconclusive = no clear call, values can overlap the other calls; inactive = mostly above about 0.92. The list shows a part of the results.
Test: chemical genetic growth profiling, strain panel (AID 1159580);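 note: tested at 20 µM; growth read once vehicle control cultures reached saturation at 30 °C; 1 = growth at the plate median or of vehicle wells; lower values mean less growth of the strain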
Details: S. cerevisiae deletion strains, growth OD

Measured: normalized growth

O=C(OC1Cc2c(O)cc(O)cc2OC1c1cc(=O)c(O)c2c(O)c(O)cc(C3Oc4cc(O)cc(O)c4CC3O)c2c1)c1cc(O)c(O)c(O)c1 (stereo unspecified)
active: locus YAL013W, strain DEP1, hits give low values 0.132 | locus YAL021C, strain ccr4, hits give low values 0.794 | locus YAL026C, strain drs2, hits give low values 0.856 | locus YBR009C, strain hhf1, hits give low values 0.901 | locus YBR023C, strain chs3, hits give low values 0.87 | locus YBR229C, strain ROT2, hits give low values 0.766 | locus YBR231C, strain swc5, hits give low values 0.819 | locus YCL029C, strain bik1, hits give low values 0.816 | locus YDL035C, strain GPR1, hits give low values 0.158 | locus YDL074C, strain BRE1, hits give low values 0.286 | locus YDL101C, strain DUN1, hits give low values 0.194 | locus YDL192W, strain arf1, hits give low values 0.747 | locus YDR069C, strain doa4, hits give low values 0.71 | locus YDR101C, strain arx1, hits give low values 0.91 | locus YDR137W, strain rgp1, hits give low values 0.844 | locus YDR150W, strain NUM1, hits give low values 0.651 | locus YDR162C, strain NBP2, hits give low values 0.0937 | locus YDR318W, strain mcm21, hits give low values 0.828 | locus YDR334W, strain swr1, hits give low values 0.873 | locus YDR388W, hits give low values 0.888 | locus YDR502C, strain sam2, hits give low values 0.645 | locus YEL061C, strain CIN8, hits give low values 0.417 | locus YER111C, strain swi4, hits give low values 0.885 | locus YER167W, strain BCK2, hits give low values 0.585 | locus YFR010W, strain ubp6, hits give low values 0.862 | locus YGL086W, strain mad1, hits give low values 0.795 | locus YGL173C, strain kem1, hits give low values 0.81 | locus YGL248W, strain PDE1, hits give low values 0.345 | locus YGL253W, strain hxk2, hits give low values 0.887 | locus YGR078C, strain PAC10, hits give low values 0.704 | locus YGR135W, strain pre9, hits give low values 0.67 | locus YGR229C, strain SMI1, hits give low values 0.0876 | locus YGR252W, strain gcn5, hits give low values 0.56 | locus YHR013C, strain ard1, hits give low values 0.805 | locus YHR027C, strain rpn1, hits give low values 0.812 | locus YHR030C, strain SLT2, hits give low values 0.59 | locus YHR079C, strain IRE1 (second series), hits give low values 0.864 | locus YHR129C, strain ARP1, hits give low values 0.536 | locus YHR142W, strain chs7, hits give low values 0.841 | locus YHR200W, strain rpn10, hits give low values 0.794 | locus YIL066C, strain RNR3, hits give low values 0.0947 | locus YIL073C, strain SPO22, hits give low values 0.159 | locus YJL095W, strain BCK1, hits give low values 0.154 | locus YJL134W, strain LCB3, hits give low values 0.732 | locus YJL164C, strain tpk1, hits give low values 0.868 | locus YJL166W, strain qcr8, hits give low values 0.883
inactive: locus YAL030W, strain snc1, hits give low values 0.971 | locus YBL061C, strain skt5, hits give low values 0.932 | locus YBR021W, strain FUR4, hits give low values 1.05 | locus YBR171W, strain sec66, hits give low values 0.972 | locus YBR279W, strain paf1, hits give low values 0.942 | locus YCL011C, strain gbp2, hits give low values 0.948 | locus YCL016C, strain dcc1, hits give low values 0.976 | locus YCL061C, strain MRC1, hits give low values 0.942 | locus YCL069W, strain vba3, hits give low values 0.986 | locus YCR088W, strain abp1, hits give low values 1 | locus YDL005C, strain med2, hits give low values 0.996 | locus YDL040C, strain nat1, hits give low values 1 | locus YDL185W, strain tfp1, hits give low values 0.92 | locus YDR001C, strain nth1, hits give low values 0.992 | locus YDR159W, strain sac3, hits give low values 1.06 | locus YDR195W, strain ref2 1.03 | locus YDR297W, strain sur2, hits give low values 0.966 | locus YDR335W, strain msn5, hits give low values 0.938 | locus YDR392W, strain spt3, hits give low values 0.939 | locus YEL003W, strain gim4, hits give low values 0.946 | locus YEL037C, strain rad23, hits give low values 0.946 | locus YEL061C, strain CIN8 (second series), hits give low values 0.992 | locus YER015W, strain faa2, hits give low values 0.93 | locus YER016W, strain bim1, hits give low values 0.968 | locus YER110C, hits give low values 1.01 | locus YER155C, strain BEM2 (second series), hits give low values 0.927 | locus YER155C, strain BEM2, hits give low values 0.982 | locus YGL078C, strain dbp3, hits give low values 1 | locus YGL167C, strain pmr1, hits give low values 0.969 | locus YGL227W, strain vid30, hits give low values 1 | locus YGL240W, strain doc1, hits give low values 1 | locus YHR094C, strain hxt1, hits give low values 0.982 | locus YIL125W, strain kgd1, hits give low values 0.995 | locus YIR030C, strain dcg1, hits give low values 0.956 | locus YJL092W, strain hpr5, hits give low values 0.992 | locus YJL095W, strain BCK1 (second series), hits give low values 0.96 | locus YJL115W, strain asf1, hits give low values 0.986 | locus YJL129C, strain trk1, hits give low values 1.04 | locus YJL154C, strain vps35, hits give low values 1 | locus YJL168C, strain set2, hits give low values 0.954

Source: PubChem BioAssay AID1159580 (chemical genetic matrix, 2015)
